Test results taken from PubChem BioAssay AID1159580 (chemical genetic matrix, 2015).
Values joined by “and” are separate entries in the source; they are usually repeats but may differ in a detail not shown here. Equal values may be shown once. The whole screen tested about 5,500 compounds, of which about 2,000 (36%) were called active. About 18% were inconclusive and are not listed. Cut-off read from the data, not from the text of the source: active = normalized growth mostly below about 0.91 (no sharp cut-off); inconclusive = no clear call, values can overlap the other calls; inactive = mostly above about 0.92. The list shows a part of the results.

Assay: chemical genetic growth profiling, strain panel (AID 1159580);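 note: tested at 20 µM; growth read once vehicle control cultures reached saturation at 30 °C; 1 = growth at the plate median or of vehicle wells; lower values mean less growth of the strain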
Conditions: growth OD

Measured: normalized growth

CCCN(CCC)C(=O)C(CCC(=O)O)NC(=O)c1ccccc1 (stereo unspecified)
inactive: S. cerevisiae deletion strains, locus YJR075W, strain HOC1, hits give low values 0.988 | S. cerevisiae deletion strains, locus YKL009W, strain mrt4, hits give low values 1.02 | S. cerevisiae deletion strains, locus YKL068W, hits give low values 0.975 | S. cerevisiae deletion strains, locus YKL085W, strain MDH1 (second series), hits give low values 0.987 | S. cerevisiae deletion strains, locus YKL085W, strain MDH1, hits give low values 0.987 | S. cerevisiae deletion strains, locus YKL160W, strain elf1, hits give low values 1.01 | S. cerevisiae deletion strains, locus YKL190W, strain CNB1, hits give low values 0.988 | S. cerevisiae deletion strains, locus YKR001C, strain vps1, hits give low values 0.995 | S. cerevisiae deletion strains, locus YKR026C, strain gcn3, hits give low values 0.974 | S. cerevisiae deletion strains, locus YKR091W, strain srl3, hits give low values 0.985 | S. cerevisiae deletion strains, locus YLL001W, strain dnm1, hits give low values 0.973 | S. cerevisiae deletion strains, locus YLL026W, hits give low values 0.993 | S. cerevisiae deletion strains, locus YLL041C, strain sdh2, hits give low values 0.982 | S. cerevisiae deletion strains, locus YLR027C, strain aat2, hits give low values 0.982 | S. cerevisiae deletion strains, locus YLR039C, strain RIC1, hits give low values 0.987 | S. cerevisiae deletion strains, locus YLR058C, strain SHM2, hits give low values 0.997 | S. cerevisiae deletion strains, locus YLR102C, strain apc9, hits give low values 0.986 | S. cerevisiae deletion strains, locus YLR113W, strain HOG1, hits give low values 0.96 | S. cerevisiae deletion strains, locus YLR221C, strain rsa3, hits give low values 0.988 | S. cerevisiae deletion strains, locus YLR258W, strain gsy2, hits give low values 0.973 | S. cerevisiae deletion strains, locus YLR262C, strain YPT6 (second series), hits give low values 0.968 | S. cerevisiae deletion strains, locus YLR262C, strain YPT6, hits give low values 0.998 | S. cerevisiae deletion strains, locus YLR268W, strain sec22, hits give low values 0.955 | S. cerevisiae deletion strains, locus YLR320W, strain mms22, hits give low values 0.987 | S. cerevisiae deletion strains, locus YLR330W, strain CHS5, hits give low values 0.995 | S. cerevisiae deletion strains, locus YLR342W, strain FKS1 (second series), hits give low values 1.08 | S. cerevisiae deletion strains, locus YLR342W, strain FKS1, hits give low values 0.989 | S. cerevisiae deletion strains, locus YLR357W, strain rsc2, hits give low values 0.964 | S. cerevisiae deletion strains, locus YLR370C, strain arc18, hits give low values 0.984 | S. cerevisiae deletion strains, locus YLR371W, strain rom2, hits give low values 0.986 | S. cerevisiae deletion strains, locus YLR384C, strain iki3, hits give low values 0.982 | S. cerevisiae deletion strains, locus YLR418C, strain cdc73, hits give low values 1 | S. cerevisiae deletion strains, locus YML016C, strain PPZ1, hits give low values 1.01 | S. cerevisiae deletion strains, locus YML032C, strain rad52, hits give low values 0.982 | S. cerevisiae deletion strains, locus YML120C, strain ndi1, hits give low values 0.988 | S. cerevisiae deletion strains, locus YML124C, strain tub3, hits give low values 0.988 | S. cerevisiae deletion strains, locus YMR058W, strain fet3, hits give low values 0.983 | S. cerevisiae deletion strains, locus YMR078C, strain ctf18, hits give low values 0.985 | S. cerevisiae deletion strains, locus YMR125W, strain sto1, hits give low values 0.975 | S. cerevisiae deletion strains, locus YMR129W, hits give low values 1 | S. cerevisiae deletion strains, locus YMR205C, strain PFK2, hits give low values 0.992 | S. cerevisiae deletion strains, locus YMR223W, strain ubp8, hits give low values 1.02 | S. cerevisiae deletion strains, locus YMR231W, strain pep5, hits give low values 0.976 | S. cerevisiae deletion strains, locus YMR263W, strain SAP30, hits give low values 0.99 and 1.01 | S. cerevisiae deletion strains, locus YMR307W, strain GAS1, hits give low values 1.06 and 0.989 | S. cerevisiae deletion strains, locus YNL067W, strain RPL9B, hits give low values 0.982 | S. cerevisiae deletion strains, locus YNL071W, strain lat1, hits give low values 1 | S. cerevisiae deletion strains, locus YNL128W, strain TEP1, hits give low values 0.983 | S. cerevisiae deletion strains, locus YNL153C, strain GIM3, hits give low values 1 and 1.01 | S. cerevisiae deletion strains, locus YNL175C, strain NOP13, hits give low values 1.01 | S. cerevisiae deletion strains, locus YNL183C, strain NPR1, hits give low values 0.933 | S. cerevisiae deletion strains, locus YNL197C, strain WHI3, hits give low values 1.08 | S. cerevisiae deletion strains, locus YNL209W, strain ssb2, hits give low values 0.979 | S. cerevisiae deletion strains, locus YNL224C, strain SQS1, hits give low values 1 | S. cerevisiae deletion strains, locus YNL233W, strain BNI4, hits give low values 0.989 | S. cerevisiae deletion strains, locus YNL248C, strain rpa49, hits give low values 0.948 | S. cerevisiae deletion strains, locus YNL250W, strain rad50, hits give low values 0.982 | S. cerevisiae deletion strains, locus YNL271C, strain bni1, hits give low values 0.988 | S. cerevisiae deletion strains, locus YNL298W, strain CLA4, hits give low values 0.998 | S. cerevisiae deletion strains, locus YNL307C, strain MCK1, hits give low values 0.996 | S. cerevisiae deletion strains, locus YNL322C, strain KRE1 (second series), hits give low values 0.99 | S. cerevisiae deletion strains, locus YNL322C, strain KRE1, hits give low values 0.982 and 1.01 | S. cerevisiae deletion strains, locus YNR049C, strain mso1, hits give low values 0.968 | S. cerevisiae deletion strains, locus YNR052C, strain pop2, hits give low values 0.991 | S. cerevisiae deletion strains, locus YOL006C, strain TOP1, hits give low values 0.957 | S. cerevisiae deletion strains, locus YOL012C, strain htz1 1.01 | S. cerevisiae deletion strains, locus YOL147C, strain pex11, hits give low values 0.995 | S. cerevisiae deletion strains, locus YOR001W, strain rrp6, hits give low values 0.984 | S. cerevisiae deletion strains, locus YOR061W, strain CKA2, hits give low values 1.01 | S. cerevisiae deletion strains, locus YOR069W, strain VPS5, hits give low values 0.997 | S. cerevisiae deletion strains, locus YOR070C, strain gyp1, hits give low values 0.99 | S. cerevisiae deletion strains, locus YOR080W, strain dia2, hits give low values 0.969 | S. cerevisiae deletion strains, locus YOR083W, strain WHI5 (second series), hits give low values 1.01 | S. cerevisiae deletion strains, locus YOR083W, strain WHI5, hits give low values 0.98 | S. cerevisiae deletion strains, locus YOR106W, strain vam3, hits give low values 0.975 | S. cerevisiae deletion strains, locus YOR136W, strain idh2, hits give low values 0.989 | S. cerevisiae deletion strains, locus YOR144C, strain elg1, hits give low values 0.977 | S. cerevisiae deletion strains, locus YOR184W, strain ser1, hits give low values 0.993 | S. cerevisiae deletion strains, locus YOR231W, strain MKK1, hits give low values 0.978 | S. cerevisiae deletion strains, locus YOR265W, strain rbl2, hits give low values 0.987 | S. cerevisiae deletion strains, locus YOR270C, strain vph1, hits give low values 0.919 | S. cerevisiae deletion strains, locus YOR290C, strain snf2, hits give low values 0.988 | S. cerevisiae deletion strains, locus YOR316C, strain cot1, hits give low values 0.977 | S. cerevisiae deletion strains, locus YPL051W, strain arl3, hits give low values 0.987 | S. cerevisiae deletion strains, locus YPL055C, strain LGE1, hits give low values 0.99 and 1.01 | S. cerevisiae deletion strains, locus YPL078C, strain atp4, hits give low values 0.992 | S. cerevisiae deletion strains, locus YPL106C, strain sse1, hits give low values 0.955 | S. cerevisiae deletion strains, locus YPL240C, strain hsp82, hits give low values 0.986 | S. cerevisiae deletion strains, locus YPL241C, strain CIN2, hits give low values 1 | S. cerevisiae deletion strains, locus YPL256C, strain CLN2, hits give low values 0.965 | S. cerevisiae deletion strains, locus YPR119W, strain clb2, hits give low values 0.989 | S. cerevisiae deletion strains, locus YPR141C, strain kar3, hits give low values 0.984 | S. cerevisiae deletion strains, locus YPR163C, strain tif3, hits give low values 0.977 | S. cerevisiae deletion strains, locus YPR167C, strain met16, hits give low values 0.983 | S. cerevisiae deletion strains, strain wtn01, hits give low values 0.987 | S. cerevisiae strains, strain wild type, hits give low values 1
